Measurements reported in the supplement of paper PMC11732987, “Enantioselective OTUD7B fragment discovery through chemoproteomics screening and high-throughput optimisation” (Communications Chemistry, 2025).

Experiments:
Experiment in all cases: log2 ratio of Biotin-Ahx-Ub-VS probe labelling (fragment/DMSO); higher = less target engagement (more negative = stronger competition), active = hit call of the paper (q ≤ 0.05, log2 ratio ≤ -1)
Conditions in all cases: compound concentration: 200 uM; treatment time: 3 h
USP34 = USP34 (UniProt Q70CQ2)
Chain of USP34 (Q70CQ2 whole entry, the tested form may be a part): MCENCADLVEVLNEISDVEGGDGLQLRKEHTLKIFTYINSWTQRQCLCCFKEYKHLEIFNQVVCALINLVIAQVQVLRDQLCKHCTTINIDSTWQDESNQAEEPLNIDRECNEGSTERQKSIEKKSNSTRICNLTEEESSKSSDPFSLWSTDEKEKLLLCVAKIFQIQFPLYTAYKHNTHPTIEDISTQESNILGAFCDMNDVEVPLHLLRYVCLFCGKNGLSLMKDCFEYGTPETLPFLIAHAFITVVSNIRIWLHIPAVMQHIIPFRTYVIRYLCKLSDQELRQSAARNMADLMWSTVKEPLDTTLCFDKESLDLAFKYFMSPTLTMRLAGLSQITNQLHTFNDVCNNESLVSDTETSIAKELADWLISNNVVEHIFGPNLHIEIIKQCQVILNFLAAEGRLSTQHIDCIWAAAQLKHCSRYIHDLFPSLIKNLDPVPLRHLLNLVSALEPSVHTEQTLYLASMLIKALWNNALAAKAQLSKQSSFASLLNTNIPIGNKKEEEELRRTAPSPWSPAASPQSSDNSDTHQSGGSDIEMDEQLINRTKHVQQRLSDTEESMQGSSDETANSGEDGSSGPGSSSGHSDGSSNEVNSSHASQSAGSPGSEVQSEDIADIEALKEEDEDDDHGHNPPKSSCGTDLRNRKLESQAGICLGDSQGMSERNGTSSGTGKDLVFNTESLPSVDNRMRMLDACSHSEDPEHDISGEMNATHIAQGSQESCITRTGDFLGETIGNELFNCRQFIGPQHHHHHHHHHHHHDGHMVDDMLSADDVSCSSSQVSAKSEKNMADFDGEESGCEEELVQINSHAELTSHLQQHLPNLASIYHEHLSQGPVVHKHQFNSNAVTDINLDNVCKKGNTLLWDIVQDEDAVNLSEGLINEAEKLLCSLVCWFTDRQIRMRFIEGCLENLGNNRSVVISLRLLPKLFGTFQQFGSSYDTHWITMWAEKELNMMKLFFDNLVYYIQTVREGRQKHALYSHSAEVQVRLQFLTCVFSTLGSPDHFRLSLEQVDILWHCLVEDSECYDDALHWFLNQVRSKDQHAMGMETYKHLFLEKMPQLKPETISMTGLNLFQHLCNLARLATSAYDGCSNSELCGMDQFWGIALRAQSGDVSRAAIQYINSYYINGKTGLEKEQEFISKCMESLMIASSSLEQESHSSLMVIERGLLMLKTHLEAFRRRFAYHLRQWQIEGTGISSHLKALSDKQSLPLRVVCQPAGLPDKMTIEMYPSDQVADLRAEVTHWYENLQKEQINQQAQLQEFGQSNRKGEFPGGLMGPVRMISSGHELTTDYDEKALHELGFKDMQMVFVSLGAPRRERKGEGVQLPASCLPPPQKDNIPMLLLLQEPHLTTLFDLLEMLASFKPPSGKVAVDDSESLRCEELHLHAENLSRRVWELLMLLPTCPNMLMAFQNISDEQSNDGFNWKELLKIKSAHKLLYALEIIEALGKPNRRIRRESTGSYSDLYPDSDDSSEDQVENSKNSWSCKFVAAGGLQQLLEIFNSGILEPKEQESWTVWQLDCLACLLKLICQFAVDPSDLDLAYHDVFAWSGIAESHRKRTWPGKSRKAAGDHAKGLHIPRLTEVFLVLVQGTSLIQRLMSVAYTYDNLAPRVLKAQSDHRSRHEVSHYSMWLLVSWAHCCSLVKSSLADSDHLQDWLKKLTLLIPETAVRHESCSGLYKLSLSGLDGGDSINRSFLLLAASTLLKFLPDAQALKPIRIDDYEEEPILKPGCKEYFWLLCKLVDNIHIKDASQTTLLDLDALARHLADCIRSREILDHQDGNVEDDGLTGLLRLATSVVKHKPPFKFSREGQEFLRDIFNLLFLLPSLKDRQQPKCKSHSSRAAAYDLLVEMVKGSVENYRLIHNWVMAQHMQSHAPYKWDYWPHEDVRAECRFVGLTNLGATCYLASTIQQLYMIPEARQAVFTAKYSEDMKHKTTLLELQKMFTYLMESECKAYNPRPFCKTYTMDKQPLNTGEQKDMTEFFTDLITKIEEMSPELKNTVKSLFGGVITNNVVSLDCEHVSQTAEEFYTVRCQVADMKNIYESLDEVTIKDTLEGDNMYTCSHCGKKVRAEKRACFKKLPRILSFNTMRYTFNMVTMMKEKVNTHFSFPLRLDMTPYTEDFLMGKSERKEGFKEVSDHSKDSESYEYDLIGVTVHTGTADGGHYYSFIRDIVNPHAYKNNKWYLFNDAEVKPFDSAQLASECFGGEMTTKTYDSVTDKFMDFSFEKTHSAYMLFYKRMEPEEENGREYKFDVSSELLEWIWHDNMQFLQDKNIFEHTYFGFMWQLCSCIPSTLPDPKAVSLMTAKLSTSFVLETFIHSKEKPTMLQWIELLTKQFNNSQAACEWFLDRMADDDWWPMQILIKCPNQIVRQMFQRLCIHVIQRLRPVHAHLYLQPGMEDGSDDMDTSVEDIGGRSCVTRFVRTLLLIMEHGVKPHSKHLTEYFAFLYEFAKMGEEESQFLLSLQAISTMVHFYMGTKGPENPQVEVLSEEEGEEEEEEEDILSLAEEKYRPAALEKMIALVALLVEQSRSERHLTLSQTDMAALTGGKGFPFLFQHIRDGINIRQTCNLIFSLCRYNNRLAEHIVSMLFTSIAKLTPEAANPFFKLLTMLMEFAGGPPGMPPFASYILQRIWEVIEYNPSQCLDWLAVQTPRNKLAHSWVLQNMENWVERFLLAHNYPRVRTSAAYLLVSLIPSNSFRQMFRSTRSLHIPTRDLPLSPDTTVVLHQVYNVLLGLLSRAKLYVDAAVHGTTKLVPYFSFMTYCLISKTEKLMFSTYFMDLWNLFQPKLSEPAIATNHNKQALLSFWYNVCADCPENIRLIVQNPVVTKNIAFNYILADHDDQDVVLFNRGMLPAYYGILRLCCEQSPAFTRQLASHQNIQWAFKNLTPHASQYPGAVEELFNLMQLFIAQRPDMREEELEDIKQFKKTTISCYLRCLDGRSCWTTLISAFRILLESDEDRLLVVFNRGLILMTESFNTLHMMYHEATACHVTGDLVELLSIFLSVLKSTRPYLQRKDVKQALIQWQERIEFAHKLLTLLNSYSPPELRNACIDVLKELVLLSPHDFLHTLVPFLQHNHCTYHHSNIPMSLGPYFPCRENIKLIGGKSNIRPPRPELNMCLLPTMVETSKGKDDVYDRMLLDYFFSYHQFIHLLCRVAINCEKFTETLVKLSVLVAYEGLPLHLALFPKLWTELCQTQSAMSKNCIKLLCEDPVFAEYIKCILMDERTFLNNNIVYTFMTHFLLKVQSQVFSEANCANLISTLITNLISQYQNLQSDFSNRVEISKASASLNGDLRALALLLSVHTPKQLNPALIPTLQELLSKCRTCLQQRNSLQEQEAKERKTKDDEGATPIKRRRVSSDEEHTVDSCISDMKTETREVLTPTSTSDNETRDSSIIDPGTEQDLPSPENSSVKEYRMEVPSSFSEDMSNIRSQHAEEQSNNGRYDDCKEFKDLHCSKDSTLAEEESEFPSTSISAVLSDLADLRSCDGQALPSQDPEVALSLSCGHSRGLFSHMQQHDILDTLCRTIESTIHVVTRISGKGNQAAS
Method in brief: (§1)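 Global-median-normalised Spectronaut label-free quantities were compared by unpaired t-test, and values are average log2 ratios of fragment over vehicle. Only proteins with ≥2 unique peptides were used. HEK293T lysate (495 µg per sample) was treated in triplicate with fragment at 200 µM or vehicle for 3 h and then with Biotin-Ahx-Ub-VS at 0.5 µM final for 1 h. Labelled DUBs were then NeutrAvidin-enriched, digested with LysC and trypsin, and run by diaPASEF LC-MS/MS.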

USP36 = target: T1, USP36 (UniProt Q9P275)
T1 sequence (whole entry): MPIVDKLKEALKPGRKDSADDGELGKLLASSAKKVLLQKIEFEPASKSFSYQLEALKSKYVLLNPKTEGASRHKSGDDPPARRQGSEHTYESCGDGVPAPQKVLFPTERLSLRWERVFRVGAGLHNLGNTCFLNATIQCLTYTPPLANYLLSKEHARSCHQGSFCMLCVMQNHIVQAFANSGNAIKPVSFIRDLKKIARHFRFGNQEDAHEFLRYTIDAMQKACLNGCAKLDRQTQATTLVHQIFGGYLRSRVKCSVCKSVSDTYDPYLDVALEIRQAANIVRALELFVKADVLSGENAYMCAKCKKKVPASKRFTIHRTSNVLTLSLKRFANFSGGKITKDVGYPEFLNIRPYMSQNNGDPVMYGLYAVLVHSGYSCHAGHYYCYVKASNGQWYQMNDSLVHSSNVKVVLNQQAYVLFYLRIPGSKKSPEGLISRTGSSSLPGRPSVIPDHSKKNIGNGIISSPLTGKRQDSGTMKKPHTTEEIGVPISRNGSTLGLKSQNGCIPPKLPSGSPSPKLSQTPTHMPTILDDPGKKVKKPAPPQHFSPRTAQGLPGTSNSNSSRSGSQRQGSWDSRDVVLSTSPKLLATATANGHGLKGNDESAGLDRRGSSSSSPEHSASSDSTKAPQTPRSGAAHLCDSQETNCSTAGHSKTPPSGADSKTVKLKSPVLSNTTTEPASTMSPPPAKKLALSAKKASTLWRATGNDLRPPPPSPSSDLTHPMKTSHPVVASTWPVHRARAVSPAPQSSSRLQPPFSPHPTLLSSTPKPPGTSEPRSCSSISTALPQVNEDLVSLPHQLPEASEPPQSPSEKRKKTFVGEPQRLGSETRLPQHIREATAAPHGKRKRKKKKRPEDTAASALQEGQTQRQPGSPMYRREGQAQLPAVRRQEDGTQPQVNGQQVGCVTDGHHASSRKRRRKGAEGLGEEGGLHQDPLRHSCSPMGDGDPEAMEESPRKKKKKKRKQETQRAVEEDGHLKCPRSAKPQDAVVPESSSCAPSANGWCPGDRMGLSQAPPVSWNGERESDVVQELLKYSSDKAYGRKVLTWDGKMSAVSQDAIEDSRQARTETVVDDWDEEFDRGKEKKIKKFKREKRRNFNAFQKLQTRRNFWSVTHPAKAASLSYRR
Method in brief: as §1

USP38 = target: T2, USP38 (UniProt Q8NB14)
T2 sequence (whole entry): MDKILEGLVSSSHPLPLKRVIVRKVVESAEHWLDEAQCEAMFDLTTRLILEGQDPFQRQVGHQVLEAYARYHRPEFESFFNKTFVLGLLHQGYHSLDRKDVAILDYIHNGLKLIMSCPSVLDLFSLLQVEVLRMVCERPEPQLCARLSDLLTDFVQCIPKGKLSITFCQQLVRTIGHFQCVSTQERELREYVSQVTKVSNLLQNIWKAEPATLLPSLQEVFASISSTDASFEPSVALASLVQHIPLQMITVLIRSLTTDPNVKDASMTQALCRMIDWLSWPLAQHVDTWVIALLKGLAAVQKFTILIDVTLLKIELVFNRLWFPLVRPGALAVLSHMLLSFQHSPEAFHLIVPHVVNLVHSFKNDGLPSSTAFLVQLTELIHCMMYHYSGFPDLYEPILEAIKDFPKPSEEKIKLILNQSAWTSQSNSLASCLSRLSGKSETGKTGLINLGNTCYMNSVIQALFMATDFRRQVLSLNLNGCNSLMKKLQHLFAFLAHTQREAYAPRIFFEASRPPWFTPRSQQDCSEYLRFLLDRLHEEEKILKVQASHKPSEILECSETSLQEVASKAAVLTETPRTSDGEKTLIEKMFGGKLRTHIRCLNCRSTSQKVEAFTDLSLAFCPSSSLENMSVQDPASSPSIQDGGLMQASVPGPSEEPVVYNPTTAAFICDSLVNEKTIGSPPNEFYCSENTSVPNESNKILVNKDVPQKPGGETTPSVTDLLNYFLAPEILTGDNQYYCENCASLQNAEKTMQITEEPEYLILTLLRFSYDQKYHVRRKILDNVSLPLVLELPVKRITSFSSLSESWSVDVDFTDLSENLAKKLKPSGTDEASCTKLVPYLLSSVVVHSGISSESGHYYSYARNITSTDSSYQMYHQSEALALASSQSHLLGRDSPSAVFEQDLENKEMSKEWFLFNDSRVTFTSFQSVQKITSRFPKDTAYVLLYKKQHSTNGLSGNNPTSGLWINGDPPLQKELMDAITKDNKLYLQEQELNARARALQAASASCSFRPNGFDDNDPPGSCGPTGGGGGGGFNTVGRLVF
Method in brief: as §1

USP39 = target: T3, USP39 (UniProt Q53GS9)
T3 sequence (whole entry): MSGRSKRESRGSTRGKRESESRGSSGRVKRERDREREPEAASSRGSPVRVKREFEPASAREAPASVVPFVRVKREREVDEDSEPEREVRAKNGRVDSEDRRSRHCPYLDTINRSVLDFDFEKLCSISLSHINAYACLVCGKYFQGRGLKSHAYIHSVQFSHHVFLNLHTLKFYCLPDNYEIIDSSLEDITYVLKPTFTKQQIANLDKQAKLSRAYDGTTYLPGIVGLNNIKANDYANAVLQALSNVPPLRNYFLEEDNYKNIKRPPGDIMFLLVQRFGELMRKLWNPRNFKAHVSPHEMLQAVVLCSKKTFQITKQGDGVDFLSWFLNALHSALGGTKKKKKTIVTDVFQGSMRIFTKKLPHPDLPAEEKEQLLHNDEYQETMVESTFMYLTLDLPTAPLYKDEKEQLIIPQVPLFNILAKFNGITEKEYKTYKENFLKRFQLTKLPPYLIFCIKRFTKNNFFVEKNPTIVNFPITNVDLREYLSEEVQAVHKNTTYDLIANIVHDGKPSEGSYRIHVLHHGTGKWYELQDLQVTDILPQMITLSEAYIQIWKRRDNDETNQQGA
Method in brief: as §1

USP4 = target: T4, USP4 (UniProt Q13107)
T4 sequence (whole entry): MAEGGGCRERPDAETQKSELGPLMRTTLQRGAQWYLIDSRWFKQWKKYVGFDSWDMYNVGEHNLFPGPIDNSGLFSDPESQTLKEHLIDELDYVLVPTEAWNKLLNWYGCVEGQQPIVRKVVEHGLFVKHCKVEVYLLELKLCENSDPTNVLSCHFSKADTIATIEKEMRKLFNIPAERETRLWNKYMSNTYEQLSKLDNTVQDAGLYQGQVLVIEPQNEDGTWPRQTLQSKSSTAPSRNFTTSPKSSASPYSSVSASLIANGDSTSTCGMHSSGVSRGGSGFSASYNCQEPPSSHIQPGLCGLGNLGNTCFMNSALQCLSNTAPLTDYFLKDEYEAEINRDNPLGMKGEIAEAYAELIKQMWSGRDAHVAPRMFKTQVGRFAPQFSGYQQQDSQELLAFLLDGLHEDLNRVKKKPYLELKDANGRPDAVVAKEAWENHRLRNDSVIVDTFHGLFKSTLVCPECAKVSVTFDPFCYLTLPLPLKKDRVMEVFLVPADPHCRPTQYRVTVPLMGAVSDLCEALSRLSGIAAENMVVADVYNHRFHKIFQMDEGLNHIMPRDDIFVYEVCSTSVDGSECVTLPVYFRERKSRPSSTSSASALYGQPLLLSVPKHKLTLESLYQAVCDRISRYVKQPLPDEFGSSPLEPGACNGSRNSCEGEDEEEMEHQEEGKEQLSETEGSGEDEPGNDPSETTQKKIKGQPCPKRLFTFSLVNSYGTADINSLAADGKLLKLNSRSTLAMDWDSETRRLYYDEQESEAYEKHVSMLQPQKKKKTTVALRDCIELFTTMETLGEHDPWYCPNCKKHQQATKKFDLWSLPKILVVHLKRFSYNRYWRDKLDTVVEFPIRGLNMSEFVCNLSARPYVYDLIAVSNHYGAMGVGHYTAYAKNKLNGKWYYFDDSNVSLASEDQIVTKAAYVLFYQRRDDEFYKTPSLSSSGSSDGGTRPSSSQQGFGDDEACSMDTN
Method in brief: as §1

Measured: log2 ratio of Biotin-Ahx-Ub-VS probe labelling

O=C(CCl)Nc1ccc(N2CCCC2=O)cc1
inactive: USP34 0.0377 | USP36 0.2 | USP38 0.147 | USP39 -0.106 | USP4 0.0532
